# From PubChem BioAssay AID1508600 (Functional Genomics Laboratory (NCATS/FGL), 2020)
# Among all 53,000 sequences or so, about 3,700 (7%) were called active.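 How the source made its calls: active means gene knockdowns whose robust z-score for IL-1 alpha signal is at least 2 or at most -2, so actives lie on both sides; inactive means the rest.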 The full list was thinned out, with actives kept by preference.
# Experiment: Components of the Cytosolic LPS Sensing Pathway: Gene Identification via Genome-wide siRNA Screen;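 further: robust z of the log signal after scaling to non-targeting control siRNA wells of the plate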
# Conditions: RAW264.7 macrophages, IL-1a HTRF, actives lie on both sides, screened at 100 nM (by protocol), cells primed 5 h with Pam3CSK4 first
# Procedure, shortened: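 Cells (RAW264.7, 1×10^4 per well) were transfected with siRNA at 100 nM and cultured 48h at 37 degrees C. Pam3CSK4 was added for 5 hours; LipidA transfection followed for 24 hour. IL-1a was then measured by HTRF.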
row,Sequence,z-score
1,GGCCAAGCAUGUUUUGUCATT against Cep72,-0.639 (inactive)
2,GCCUCUAUUCUACACCACATT against Gpr137,-2.1 (active)
3,CGAUAUUUAUCAUGAGUGCTT against Nlrp9c,-1.9 (inactive)
4,GGAGAGGCAUCUUUUCCUATT against Arhgap20,-0.338 (inactive)
5,CCUACCACAUGGAUGAGUATT against Accs,0.525 (inactive)
6,GCCAGUUGGUUACUAUGGATT against Tax1bp3,-0.412 (inactive)
7,GGUCUCUUCAUGAUGGAUGTT against Akt1s1,0.731 (inactive)
8,CCAGUACAAAGCCACAAUATT against Rab7,5.54 (active)
9,GGCAGUGCCAAUGAACAAGTT against Elob,0.591 (inactive)
10,GCAUCCUCUCACUCUCAAUTT against Grin2a,2.37 (active)
11,GGAACAGGAGAAUGACAUCTT against D5Ertd579e,-1.25 (inactive)
12,GCCAUUUGAAGGCUUUUGUTT against D130079A08Rik,-0.555 (inactive)
13,GGAAUUAUCUUCAUCCCUGTT against Abhd10,-4.79 (active)
14,GGCAAAUGAGAAACAGCAATT against Cxcl16,-2.23 (active)
15,GGAACAAUUUGAUCCAGCATT against Mbnl2,-1.67 (inactive)
16,GCACUUUAAAAGAAUCACUTT against Slc2a12,2.11 (active)
17,GCUGUUUUGGUAGAUUUUGTT against Map3k8,0.0466 (inactive)
18,GGGCAAAGGGAGUGACAAATT against Skp2,-1.95 (inactive)
19,GGAAAUGCUACUGCUUGGATT against 1700030K09Rik,1.2 (inactive)
20,GGAGAUGAAGAAGAUAUUGTT against Smoc2,-0.764 (inactive)
21,GGAUCUGGAGAAGAUGAUGTT against Ret,-0.822 (inactive)
22,GGACGAACUCAUCAACAGUTT against Gtf2ird1,-0.00436 (inactive)
23,GGAACCAGAUCUCAUGCCCTT against Endov,-1.47 (inactive)
24,GGUGAAGAUAGUAAUACGGTT against Apol7a,-1.02 (inactive)
25,GGAGAAGGAUUAUACCAGUTT against Rfesd,2.2 (active)
26,GCCAUGACCAUCUUUCUCUTT against Olfr1413,-3.03 (active)
27,CCGGACCAUCUUCGACAGUTT against Pmepa1,-0.783 (inactive)

row,Sequence,z-score
1,GGAUCACAGUCUCUUCGGUTT against Fgf20,0.473 (inactive)
2,GCAGAAUCGCUUCAGUUCUTT against Tmed6,0.49 (inactive)
3,GGACCACUCUGAAUAAGACTT against Ttc12,-1.3 (inactive)
4,GGACAAAGCAAUCCACAUCTT against Wdr55,-0.564 (inactive)
5,GGACUGUUUGGAUUGCAUATT against Dock7,0.891 (inactive)
6,GGCUAAUGUAUCGUCUGAGTT against Asb16,3.06 (active)
7,GGCUGAACAGGCAUGAUCATT against Rpap1,-3 (active)
8,CCUAUGUCACUAAGGCACGTT against Nudt13,0.482 (inactive)
9,GCCAUGUGUAUGGUAGUCUTT against Olfr1247,-1.22 (inactive)
10,GCUUUACUAUGUGAGAAAUTT against Ryk,-1.89 (inactive)
11,CGCAGAGGUUUUACUUUAATT against Mycbpap,1.52 (inactive)
12,GCUUUGAGAGGUGUUGAUATT against Gm6116,-0.864 (inactive)
13,GCCAUUAUAUAGUCCUACCTT against Klf1,0.719 (inactive)
14,GGACAAAACCUCAGUUGAUTT against Bves,1.05 (inactive)
15,GGCCUGCCGGAGAUAAAGATT against Tex43,-0.759 (inactive)
16,GGAUGAUGAAUGCAAUUAATT against Eed,-0.882 (inactive)
17,GCACAACAUCCCAGAUAAATT against Ankrd55,0.338 (inactive)
18,GGGAUCAAUGGCUACCUGUTT against Slc7a10,-0.0112 (inactive)
19,GGGCAUAUUCAAACUUGUGTT against Elf2,-1.68 (inactive)
20,GCAAGCACGGAGAACCAAUTT against Selenoi,-0.212 (inactive)
21,CCCAGAACGGGAUGAUUCUTT against Trex2,2.77 (active)
22,CGCAUUUUCUCUCGAGCUUTT against Slc25a30,-0.34 (inactive)
23,GGCAGUGGAGUUAACAACATT against Dsg1b,-0.12 (inactive)
24,GCGGUCUGUGGUCUUAAAUTT against She,-0.449 (inactive)
25,GGAUGUUGGCAGCCGAACATT against St3gal2,-0.684 (inactive)
26,GCCUUUUUACAGCUCAGGUTT against Zfp975,-0.623 (inactive)
27,CGCAAAGUGGACAAACGUATT against Kcne3,0.0218 (inactive)
